Data: PubChem BioAssay (Tox21)
Records with an inconclusive call do not appear. The source made the active and inactive calls. Unless noted, the call rests on the fitted dose curve; in most records, active means well fitted curve in the direction sought with a large enough effect in the repeat runs; inconclusive means weak or mixed curves; inactive means no such curve, though single readings can be large; an effect the other way counts as inactive or inconclusive.

Key:
[1] = biological target: Thyrotropin receptor (Homo sapiens) (UniProt P16473); test: qHTS assay to identify small molecule agonists of the thyroid stimulating hormone receptor (TSHR) signaling pathway (AID 1224843; calls by dose curve; further: nearly all actives have a fitted effect of over 45% in size; further: potency means the concentration at half of the fitted maximal effect)
Outline: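 Agonist-mode screen: TSHR HEK293 cells received test chemicals for half an hour at room temperature, then HTRF cAMP detection reagents for one hour prior to fluorescence measurement. Each chemical ran as a 15-concentration series, triplicated.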

[2] = qHTS assay to identify small molecule agonists of H2AX (AID 1224845; active means well fitted activation curve with a large enough effect in the signal ratio in the repeat runs, not every such curve was filed as active; the % refers to the signal ratio)
Outline: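 Wild-type CHO-K1 cells, plated overnight, exposed 3hr at 37C to 15 concentrations (0.76% DMSO final). Lysed, then HTRF anti-pH2AX (S139) cryptate and anti-H2AX-d2 antibodies, 24 hr room temperature; 665/620 nm emission read.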

[3] = qHTS assay to identify small molecule agonists of the hypoxia (HIF-1) signaling pathway (AID 1224846; active means well fitted activation curve with a large enough effect in the signal ratio in the repeat runs, not every such curve was filed as active; the % refers to the signal ratio)
Outline: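 Reporter induction in HRE-bla ME-180 cells is taken as agonism: cells sit 5 hrs after plating, receive compounds or DMSO only, incubate 17 hrs at 37C under 5% CO2, and are loaded with CCF4-AM for beta-lactamase FRET measurement.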

[4] = qHTS RealTime-Glo MT Cell Viability Assay in HepG2 cells - 24 hour (AID 1224867); further: nearly all actives have a fitted effect of over 50% in size; further: potency means the concentration at half of the fitted maximal effect
Outline: (§1)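 Real-time, nonlytic viability: 600 HepG2 cells/well mixed with NanoLuc enzyme plus prosubstrate; 5 h settle, compound (DMSO) added by pintool; luminescence monitored over 40 h at 37 C.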

[5] = qHTS RealTime-Glo MT Cell Viability Assay in HEK293 cells - 32 hour (AID 1224868); further: nearly all actives have a fitted effect of over 50% in size; further: potency means the concentration at half of the fitted maximal effect
Outline: (§2)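 Cells + reagent dispensed (600 cells/well, HEK293) → 5 h at 37 C/5% CO2 → 23 nL compound in DMSO pinned → 40 h at 37 C → luminescence read at 0, 8, 16, 24, 32, 40 h.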

[6] = A CellTox Green Cytotoxicity Assay to monitor cytotoxicity in HEK293 cells - 0 hour (AID 1224869); further: nearly all actives have a fitted effect of over 50% in size
Outline: (§3)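 Tox21 screen in HEK293: membrane-impermeant cyanine dye fluoresces on binding dead-cell DNA; compound pinned 5 h post-seeding, plates held at 37 C, signal read repeatedly through 40 h.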

[7] = qHTS RealTime-Glo MT Cell Viability Assay in HEK293 cells - 16 hour (AID 1224872); further: nearly all actives have a fitted effect of over 50% in size; further: potency means the concentration at half of the fitted maximal effect
Outline: as §2

[8] = A CellTox Green Cytotoxicity Assay to monitor cytotoxicity in HepG2 cells - 16 hour (AID 1224876); further: nearly all actives have a fitted effect of over 45% in size
Outline: (§4)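 Measurements at 0, 8, 16, 24, 32 and 40 h of treatment captured CellTox Green fluorescence in HepG2 cells that had been co-plated with reagent and preincubated 5 h at 37 C/5% CO2.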

[9] = A CellTox Green Cytotoxicity Assay to monitor cytotoxicity in HepG2 cells - 24 hour (AID 1224878); further: nearly all actives have a fitted effect of over 45% in size
Outline: as §4

[10] = qHTS assay to identify small molecule agonists of H2AX - cell viability counter screen (AID 1224847; calls by dose curve; further: top concentration of the series differs between compounds; nearly all actives have a fitted effect of over 30% in size)
Outline: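 Wild-type CHO-K1 cells (10% FBS medium) were plated overnight at 37C, exposed to compounds at 15 concentrations for 3 hr at 37C (0.76% DMSO final), and viability was read as CellTiter-Glo luminescence after 30 min at room temperature.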

[11] = qHTS RealTime-Glo MT Cell Viability Assay in HepG2 cells - 40 hour (AID 1224870); further: nearly all actives have a fitted effect of over 50% in size
Outline: (§5)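 HepG2 cells (600/well) mixed with RealTime-Glo MT reagent, settled 5 h at 37 C/5% CO2 before compound addition. Nonlytic NanoLuc luminescence from viable-cell prosubstrate reduction read repeatedly during 40 h treatment at 37 C.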

[12] = qHTS RealTime-Glo MT Cell Viability Assay in HepG2 cells - 8 hour (AID 1224873); further: nearly all actives have a fitted effect of over 55% in size
Outline: as §5

[13] = qHTS RealTime-Glo MT Cell Viability Assay in HEK293 cells - 40 hour (AID 1224874); details: RealTime-Glo luminescence; max response: stronger effect = lower value; further: nearly all actives have a fitted effect of over 50% in size; further: potency means the concentration at half of the fitted maximal effect
Outline: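 HEK293 + NanoLuc + prosubstrate, 600 cells/well; 5 h, 37 C/5% CO2; compound 23 nL in DMSO by pintool; 37 C; luminescence read at 0, 8, 16, 24, 32 and 40 h time points.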

[14] = A CellTox Green Cytotoxicity Assay to monitor cytotoxicity in HEK293 cells - 24 hour (AID 1224875); further: nearly all actives have a fitted effect of over 45% in size; further: potency means the concentration at half of the fitted maximal effect
Outline: as §3

[15] = A CellTox Green Cytotoxicity Assay to monitor cytotoxicity in HepG2 cells - 40 hour (AID 1224879); further: nearly all actives have a fitted effect of over 40% in size
Outline: as §4

[16] = qHTS assay to identify small molecule agonists of the hypoxia (HIF-1) signaling pathway - cell viability counter screen (AID 1224844; calls by dose curve; further: nearly all actives have a fitted effect of over 50% in size)
Outline: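 HRE-bla ME-180; 0.5% dFBS; cpd 17 h, 37C, 5% CO2; CellTiter-Glo lum., 30 min RT, post-FRET read, same wells.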

[17] = qHTS assay to identify small molecule antagonists of the estrogen related receptor (ERR) signaling pathway from Tox21 library (AID 1224848); further: nearly all actives have a fitted effect of over 50% in size; further: potency means the concentration at half of the fitted maximal effect
Outline: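 Quantitative high-throughput format: ERR reporter cells (2,000/well) pre-incubated 6 h, treated 18 h at 37 C with compounds in DMSO alongside positive and negative controls, then read by ONE-Glo luminescence.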

[18] = qHTS assay to identify small molecule agonists of the estrogen related receptor (ERR) signaling pathway from Tox21 library (AID 1224849; calls by dose curve; further: nearly all actives have a fitted effect of over 15% in size); details: ERR reporter cell line, ONE-Glo luciferase, 18 h; at 92.4 µM (top of the series) unless noted
Outline: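 Tox21 compounds tested for ERR agonism in an NTP reporter cell line: 18 h treatment at 37 C, then ONE-Glo luminescence.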

[19] = A CellTox Green Cytotoxicity Assay to monitor cytotoxicity in HEK293 cells - 40 hour (AID 1224871); further: nearly all actives have a fitted effect of over 45% in size; further: potency means the concentration at half of the fitted maximal effect
Outline: as §3

[20] = qHTS RealTime-Glo MT Cell Viability Assay in HepG2 cells - 32 hour (AID 1224877); further: nearly all actives have a fitted effect of over 55% in size
Outline: as §1
On the % scale 0 is the no-effect control and ±100 the full control effect.

Thyrotropin receptor (Homo sapiens), sequence (P16473 whole entry, looked up): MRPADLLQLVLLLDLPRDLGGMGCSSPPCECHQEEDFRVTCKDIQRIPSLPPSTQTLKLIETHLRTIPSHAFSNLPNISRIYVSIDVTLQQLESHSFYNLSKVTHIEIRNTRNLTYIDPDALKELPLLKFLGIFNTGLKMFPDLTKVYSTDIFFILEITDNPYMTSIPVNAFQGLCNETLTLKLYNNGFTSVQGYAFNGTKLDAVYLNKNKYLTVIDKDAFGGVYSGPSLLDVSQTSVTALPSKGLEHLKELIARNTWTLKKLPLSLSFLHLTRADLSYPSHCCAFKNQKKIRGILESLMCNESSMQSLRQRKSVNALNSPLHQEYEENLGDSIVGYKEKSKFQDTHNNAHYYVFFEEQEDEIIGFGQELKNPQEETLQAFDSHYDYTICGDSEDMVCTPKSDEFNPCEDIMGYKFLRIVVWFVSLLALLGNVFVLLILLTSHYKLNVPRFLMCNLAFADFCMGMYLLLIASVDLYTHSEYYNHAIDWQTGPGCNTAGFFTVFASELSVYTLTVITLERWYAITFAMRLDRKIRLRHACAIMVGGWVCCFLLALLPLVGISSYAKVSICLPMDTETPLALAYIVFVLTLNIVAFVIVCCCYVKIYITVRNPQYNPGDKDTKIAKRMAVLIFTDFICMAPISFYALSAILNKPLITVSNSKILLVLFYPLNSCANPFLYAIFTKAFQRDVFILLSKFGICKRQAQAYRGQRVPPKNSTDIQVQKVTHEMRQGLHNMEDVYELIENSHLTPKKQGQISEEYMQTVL

CCc1nn(CCCN2CCN(c3cccc(Cl)c3)CC2)c(=O)n1CCOc1ccccc1
active: Potency [4] 23.9 µM | Potency [5] 8.49 µM | Potency [7] 8.49 µM
inactive: Potency [1] | Potency [2] | outcome [3] | Potency [6] | Potency [8] | Potency [9]

CC(Cl)C(Cl)Cl (centres undefined)
inactive: Potency [1] | outcome [3] | Potency [10] | Potency [5] | Potency [11] | Potency [7] | Potency [12] | max response [13] -7.3% | Potency [8] | Potency [9] | Potency [15]
active: Potency [14] 42.9 µM

CC(C)OCC1CO1 (centres undefined)
inactive: Potency [16] | Potency [2] | outcome [3] | Potency [10] | Potency [17] | activity change, positive = activation [18] -0.395% | Potency [5] | Potency [6] | Potency [11] | Potency [19] | Potency [7] | Potency [12] | Potency [14] | Potency [8] | Potency [20] | Potency [9] | Potency [15]

CC1(C)C2=CCCC(C)(C)[C@]23CC[C@H]1C3
active: Potency [19] 38.9 µM
inactive: Potency [16] | Potency [2] | outcome [3] | Potency [10] | Potency [4] | Potency [5] | Potency [6] | Potency [11] | Potency [7] | Potency [12] | Potency [8] | Potency [20]

CCCCCCCC/C=C\CCCCCCCC(=O)OC(CO)CO
inactive: Potency [16] | Potency [2] | outcome [3] | Potency [10] | Potency [4] | Potency [5] | Potency [6] | Potency [11] | Potency [7] | Potency [12] | max response [13] 0.119% | Potency [14] | Potency [8] | Potency [9] | Potency [15]

CCOC(=O)c1ccccc1C
inactive: Potency [1] | Potency [2] | Potency [10] | Potency [4] | Potency [5] | Potency [6] | Potency [11] | Potency [7] | Potency [12] | max response [13] -14.1% | Potency [14] | Potency [8] | Potency [20] | Potency [9] | Potency [15]

O=[N+]([O-])c1cccc(S(=O)(=O)NCCNS(=O)(=O)c2cccc([N+](=O)[O-])c2)c1
inactive: Potency [16] | Potency [2] | outcome [3] | Potency [10] | activity change, positive = activation [18] -12.7% [at 42.5 µM] | Potency [5] | Potency [6] | Potency [11] | Potency [7] | Potency [12] | Potency [14] | Potency [8] | Potency [20] | Potency [9]

Cc1ccc(/C=N/n2c(-c3ccccc3)csc2=S)cc1
inactive: Potency [1] | Potency [2] | outcome [3] | Potency [17] | Potency [5] | Potency [6] | Potency [11] | Potency [19] | Potency [7] | Potency [12] | max response [13] -0.419% | Potency [8] | Potency [20] | Potency [9] | Potency [15]

CCOC(=O)CC(=O)C(=O)OCC
inactive: Potency [1] | outcome [3] | activity change, positive = activation [18] -57.1% | Potency [6] | Potency [11] | Potency [12] | Potency [14] | Potency [8] | Potency [20] | Potency [9] | Potency [15]
active: Potency [5] 49 µM | Potency [13] 43.6 µM

O=C(O)c1c(O)c(-c2ccccc2)nc2ccccc12
inactive: Potency [1] | Potency [2] | outcome [3] | Potency [10] | Potency [4] | Potency [5] | Potency [6] | Potency [11] | Potency [19] | Potency [7] | Potency [12] | max response [13] 0.412% | Potency [14] | Potency [8] | Potency [20] | Potency [9] | Potency [15]

CC1CC(=O)NN=C1c1ccc(NCC(C)(C)NCC(O)COc2cc(Cl)ccc2C#N)cc1 (centres undefined)
inactive: Potency [2] | outcome [3] | Potency [10] | activity change, positive = activation [18] -15% [at 42.5 µM] | Potency [6] | Potency [11] | Potency [19] | Potency [12] | Potency [8] | Potency [9] | Potency [15]
active: Potency [1] 1.19 µM

CCCCC(CC)C(=O)OCCOCCOCCOCCOC(=O)C(CC)CCCC (centres undefined)
inactive: Potency [16] | Potency [2] | outcome [3] | Potency [10] | Potency [6] | Potency [11] | Potency [19] | Potency [12] | Potency [14] | Potency [8] | Potency [20] | Potency [9] | Potency [15]
active: Potency [17] 30.6 µM

Cc1ccc(Nc2nccc(N(C)c3ccc4c(C)n(C)nc4c3)n2)cc1S(N)(=O)=O
active: Potency [17] 11.9 µM | Potency [5] 1.2 µM | Potency [7] 1.9 µM | Potency [13] 1.34 µM
inactive: Potency [16] | Potency [2] | outcome [3] | Potency [10] | activity change, positive = activation [18] -54.4% [at 42.5 µM] | Potency [4] | Potency [6] | Potency [11] | Potency [12] | Potency [8] | Potency [20] | Potency [9] | Potency [15]

Oc1ccc(Nc2ccccc2)cc1
inactive: Potency [1] | outcome [3] | Potency [10] | activity change, positive = activation [18] -35.9% | Potency [6] | Potency [11] | Potency [8] | Potency [9] | Potency [15]
active: Potency [17] 24.3 µM | Potency [5] 21.9 µM | Potency [7] 19.5 µM | Potency [13] 19.5 µM

COC(=O)CC(=O)C(C)(C)C
inactive: Potency [1] | Potency [2] | Potency [4] | Potency [5] | Potency [6] | Potency [11] | Potency [7] | Potency [12] | Potency [14] | Potency [8] | Potency [9] | Potency [15]

CC(C)C(=O)O
inactive: Potency [16] | Potency [2] | outcome [3] | Potency [10] | Potency [4] | Potency [5] | Potency [6] | Potency [11] | Potency [19] | Potency [7] | Potency [12] | Potency [14] | Potency [8] | Potency [20] | Potency [9] | Potency [15]
